Values joined by “and” are separate entries in the source; they are usually repeats but may differ in a detail not shown here. Equal values may be shown once. Results filed as inconclusive are left out. Active and inactive are the calls of the source. Unless noted, calls come from the whole dose curve; as a rule, active = well fitted curve in the direction sought with a large enough effect; inconclusive = small, poorly fitted or top-dose-only effect, or another doubt; inactive = no such curve, though single readings can be large; an effect the other way counts as inactive or inconclusive.
Columns and labels:
[1] = biological target: Cytochrome P450 1A2 (Homo sapiens) (UniProt P05177); assay: p450-cyp1a2 (AID 410; calls by dose curve;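 note: -100% = full effect of reference inhibitor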)
Sequence of Cytochrome P450 1A2 (Homo sapiens) (P05177 whole entry, looked up): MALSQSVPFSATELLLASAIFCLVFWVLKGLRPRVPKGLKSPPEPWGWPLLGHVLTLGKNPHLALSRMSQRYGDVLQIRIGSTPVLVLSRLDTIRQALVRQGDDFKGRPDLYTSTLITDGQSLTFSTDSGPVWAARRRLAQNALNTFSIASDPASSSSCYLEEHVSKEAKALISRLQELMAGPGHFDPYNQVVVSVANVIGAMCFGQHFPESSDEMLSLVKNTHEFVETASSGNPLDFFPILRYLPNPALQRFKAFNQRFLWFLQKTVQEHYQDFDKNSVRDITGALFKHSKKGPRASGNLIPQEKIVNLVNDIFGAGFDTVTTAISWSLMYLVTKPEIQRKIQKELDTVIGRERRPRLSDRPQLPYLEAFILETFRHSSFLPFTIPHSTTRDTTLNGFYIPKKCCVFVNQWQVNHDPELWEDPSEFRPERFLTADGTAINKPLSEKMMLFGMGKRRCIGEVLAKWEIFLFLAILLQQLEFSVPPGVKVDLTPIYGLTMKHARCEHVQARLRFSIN
How it was run: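 Luminescent demethylation readout: Luciferin-ME (100uM, equal to Km) turned over by 20nM CYP1A2 for 60 min at room temperature after NADPH regeneration addition, following 10 min compound preincubation. Normalization used 57 uM furafylline as full inhibition.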

[2] = biological target: Glucocorticoid receptor (Homo sapiens) (UniProt P04150); assay: GR-GFP Redistribution (AID 450;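 active = compounds whose dose series gives a full or clear partial fitted curve of increased nuclear translocation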; note: potency is the fitted concentration of half-maximal effect); conditions: U2OS GR-GFP nuclear translocation, laser cytometry, 2 h
Sequence of Glucocorticoid receptor (Homo sapiens) (P04150 whole entry, looked up, the tested form may be a part): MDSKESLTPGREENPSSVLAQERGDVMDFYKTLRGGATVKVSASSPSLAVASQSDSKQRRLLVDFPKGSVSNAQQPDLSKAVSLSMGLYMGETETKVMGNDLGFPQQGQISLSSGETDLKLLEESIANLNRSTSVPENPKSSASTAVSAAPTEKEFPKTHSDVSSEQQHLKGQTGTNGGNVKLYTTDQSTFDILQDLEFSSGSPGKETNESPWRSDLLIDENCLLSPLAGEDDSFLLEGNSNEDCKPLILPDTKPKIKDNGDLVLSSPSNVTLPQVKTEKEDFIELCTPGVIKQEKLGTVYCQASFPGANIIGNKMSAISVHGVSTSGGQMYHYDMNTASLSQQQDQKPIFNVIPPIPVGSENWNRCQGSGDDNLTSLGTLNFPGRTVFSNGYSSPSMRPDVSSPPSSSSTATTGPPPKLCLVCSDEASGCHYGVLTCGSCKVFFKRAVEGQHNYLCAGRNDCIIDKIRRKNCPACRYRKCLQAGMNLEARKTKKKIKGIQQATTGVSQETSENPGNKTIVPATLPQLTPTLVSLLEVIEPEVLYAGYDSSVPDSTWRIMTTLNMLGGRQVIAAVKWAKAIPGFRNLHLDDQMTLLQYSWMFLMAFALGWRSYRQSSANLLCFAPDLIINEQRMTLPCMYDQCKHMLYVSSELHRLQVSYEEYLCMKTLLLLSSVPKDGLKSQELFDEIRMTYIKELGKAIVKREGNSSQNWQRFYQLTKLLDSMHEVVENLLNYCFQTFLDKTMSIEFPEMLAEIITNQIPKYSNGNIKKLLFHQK

[3] = biological target: Glucocorticoid receptor (Homo sapiens) (UniProt P04150); assay: GR-EFC Redistribution (AID 451; calls by dose curve; note: potency is the fitted concentration of half-maximal effect); conditions: CHO-K1 GR-EFC translocation, beta-gal luminescence, 2 h
How it was run: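 CHO-K1 cells stably expressing nuclear-localized β-gal enzyme acceptor and GR fused C-terminally to the enzyme donor fragment; ligand-driven nuclear translocation restores β-gal by complementation. Compounds titrated up to 46 uM final, 2 h at 37 °C; luminescence read.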

[4] = biological target: Mitogen-activated protein kinase 10 (Mus musculus) (UniProt Q61831); assay: JNK3 AlphaScreen Assay (AID 530; active = well fitted curve in either direction with a large enough effect, not every such curve was filed as active;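 note: kinase came from lysate of stimulated human HepG2 cells; signal reports phosphorylation of biotinylated GST-cJun 1-79 at Ser73 with 10 µM ATP; % is set by controls: 0 for no effect and ±100 for the full control effect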)
How it was run: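 Phosphorylation of biotinylated GST-cJun(1-79) at Ser73 is measured by AlphaScreen proximity luminescence. Enzyme is JNK3 in HepG2 lysates activated with interleukin-1beta and tumor necrosis factor alpha; ATP is 10 uM final.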

[5] = biological target: 3',5'-cyclic-AMP phosphodiesterase 4B (Homo sapiens) (UniProt Q07343); assay: qHTS Assay for Inhibitors of PDE-IV (AID 607; active = well fitted activation curve with a large enough effect in the main read-out, with a control signal flat, not every such curve was filed as active; note: % of control where 0% means no effect)
Sequence of 3',5'-cyclic-AMP phosphodiesterase 4B (Homo sapiens) (Q07343 whole entry, looked up): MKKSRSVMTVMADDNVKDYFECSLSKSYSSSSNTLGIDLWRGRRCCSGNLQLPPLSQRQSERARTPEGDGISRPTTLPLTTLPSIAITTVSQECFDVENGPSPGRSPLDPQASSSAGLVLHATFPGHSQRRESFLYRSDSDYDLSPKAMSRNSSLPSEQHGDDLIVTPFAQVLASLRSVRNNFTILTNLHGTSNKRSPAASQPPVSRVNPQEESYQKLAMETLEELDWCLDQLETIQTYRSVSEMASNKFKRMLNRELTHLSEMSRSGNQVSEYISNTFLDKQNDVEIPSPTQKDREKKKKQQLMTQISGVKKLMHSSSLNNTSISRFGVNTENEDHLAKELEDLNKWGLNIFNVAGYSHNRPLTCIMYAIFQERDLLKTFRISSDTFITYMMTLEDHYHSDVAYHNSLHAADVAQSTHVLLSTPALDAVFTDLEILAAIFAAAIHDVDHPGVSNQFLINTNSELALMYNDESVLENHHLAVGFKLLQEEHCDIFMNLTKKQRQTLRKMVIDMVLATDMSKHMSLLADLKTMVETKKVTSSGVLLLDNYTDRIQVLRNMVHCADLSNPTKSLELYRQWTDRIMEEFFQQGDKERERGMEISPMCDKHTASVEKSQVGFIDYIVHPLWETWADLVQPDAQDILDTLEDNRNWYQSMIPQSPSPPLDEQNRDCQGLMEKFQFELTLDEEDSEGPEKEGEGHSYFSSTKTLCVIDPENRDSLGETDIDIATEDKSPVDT
How it was run: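 ACTOne HEK293 cells carry a modified cAMP-gated CNG channel and express endogenous PDE4; plated 1000 cells/well, compounds up to 22.9 uM final. Membrane-potential dye fluorescence (ex 535/em 590) was read; parental cells received 10 uM forskolin + 100 uM RO 20-1724.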

[6] = biological target: Cytochrome P450 3A4 (Homo sapiens) (UniProt P08684); assay: qHTS Assay for Activators of Cytochrome P450 3A4 (AID 885); note: nearly all actives have a fitted effect of over 65% in size
How it was run: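 CYP3A4 activity: Luciferin-PPXE O-dealkylation, 25uM substrate, 200mM KPO4, RT throughout. Read-out is luciferase luminescence; higher values reflect activation.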

[7] = biological target: DNA dC->dU-editing enzyme APOBEC-3G (Homo sapiens) (UniProt Q9HC16); assay: qHTS for inhibitors of Vif-A3G interactions: Validation (AID 588379); note: 0% is about no effect
Sequence of DNA dC->dU-editing enzyme APOBEC-3G (Homo sapiens) (Q9HC16 whole entry, looked up): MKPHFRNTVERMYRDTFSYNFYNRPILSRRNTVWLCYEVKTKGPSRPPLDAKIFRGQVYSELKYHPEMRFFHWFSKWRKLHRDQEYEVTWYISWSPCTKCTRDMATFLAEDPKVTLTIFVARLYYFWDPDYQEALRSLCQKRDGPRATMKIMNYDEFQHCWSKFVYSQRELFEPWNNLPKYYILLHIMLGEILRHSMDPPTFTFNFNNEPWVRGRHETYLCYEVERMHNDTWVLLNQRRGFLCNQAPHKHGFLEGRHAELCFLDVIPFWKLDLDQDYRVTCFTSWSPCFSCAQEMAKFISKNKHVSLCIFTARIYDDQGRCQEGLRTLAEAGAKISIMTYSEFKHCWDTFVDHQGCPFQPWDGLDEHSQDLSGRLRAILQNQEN
How it was run: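 Yellow fluorescence (Ex 488, Em 500-530) of Vif-coexpressing HeLa A3G-eYFP cells, scanned by Acumen cytometer, reports blocked A3G degradation. Cells plated at 700/well overnight at 37 deg C before compound addition, then a further overnight compound incubation at 37 deg C.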

[8] = tested on: Zika virus NS2B-NS3 protease; assay: Primary screen GU AMC qHTS for Zika virus inhibitors (AID 1347154);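 note: 0% = no-inhibitor control and -100% = no-enzyme control; nearly all actives have a fitted effect of over 70% in size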
How it was run: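 Unlinked Zika NS2B hydrophilic domain/NS3 protease domain noncovalent complex (25 nM final) in 10 mM Tris-HCl pH 8.0, 0.01% Tween 20, with AMC peptide substrate. Fluorescence (ex 340, em 450 nm) change over 15 min, room temperature; percent inhibition fitted to 4-parameter Hill equation.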

[9] = Primary qHTS for small molecule stabilizers of the endoplasmic reticulum resident proteome: Secreted ER Calcium Modulated Protein (SERCaMP) assay (AID 1508630); note: % is set by controls: 0 for no effect and ±100 for the full control effect
How it was run: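 The SH-SY5Y reporter protocol was run at 3 concentrations up to 38.3 uM (primary) or 11 concentrations (follow-up): 16 h compound, 100 nM thapsigargin for 4 h, then extracellular luciferase luminescence.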

[10] = AP1 Signaling Pathway (AID 357; active = well fitted curve in either direction with a large enough effect, not every such curve was filed as active; note: % is set by controls: 0 for no effect and ±100 for the full control effect)
How it was run: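 Titration-series screen for positive or negative modulators of EC50 EGF-induced signaling in ME-180 cells carrying an AP-1-driven beta-lactamase reporter. After 5 hours at 37 degrees Celsius, CCF4 460nm/530nm emission ratio gave %Activity; AC50 values derived.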

[11] = NFAT Signaling Pathway (AID 444; active = well fitted curve in either direction with a large enough effect, not every such curve was filed as active;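 note: carbachol stimulus at about its EC50 of 1 µM final; % is set by controls: 0 for no effect and ±100 for the full control effect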); conditions: Jurkat NFAT-bla M1, carbachol, beta-lactamase ratio, 5 h
How it was run: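 Jurkat cells carrying an NFAT-driven β-lactamase reporter and co-transfected muscarinic M1 receptor were treated with compound plus carbachol (1 uM final, an EC50 level) for 5 h at 37 °C. CCF4 loading followed for 1 h at RT; 460/530 nm ratio gave %activity.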

[12] = Stat Signaling Pathway (AID 446; active = well fitted curve in either direction with a large enough effect, not every such curve was filed as active)
How it was run: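 Compound effects on IL-6-induced STAT reporter activity were measured in ME-180 cells. After overnight culture, cells were co-treated with 40 pM IL-6 for 5 hrs before beta-lactamase substrate loading at room temperature.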

[13] = biological target: Guanine nucleotide-binding protein G(i) subunit alpha-1 (Homo sapiens) (UniProt P63096); assay: qHTS Assay for Inhibitors of RGS12 GoLoco Motif Activity (Green Fluorophore) (AID 879);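 note: 0% = labeled peptide with Gαi1 and full inhibition = labeled peptide alone without protein; negative values mean loss of peptide binding seen as reduced polarization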
Sequence of Guanine nucleotide-binding protein G(i) subunit alpha-1 (Homo sapiens) (P63096 whole entry, looked up): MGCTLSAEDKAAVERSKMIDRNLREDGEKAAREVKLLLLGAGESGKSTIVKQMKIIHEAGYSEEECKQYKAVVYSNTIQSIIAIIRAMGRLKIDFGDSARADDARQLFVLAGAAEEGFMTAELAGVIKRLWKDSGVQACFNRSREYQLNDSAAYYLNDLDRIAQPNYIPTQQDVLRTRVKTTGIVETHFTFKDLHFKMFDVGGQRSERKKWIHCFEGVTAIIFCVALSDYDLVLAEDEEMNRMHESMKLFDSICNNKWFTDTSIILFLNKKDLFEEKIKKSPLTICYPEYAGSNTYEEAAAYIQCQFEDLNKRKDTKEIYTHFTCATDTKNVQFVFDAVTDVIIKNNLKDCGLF
How it was run: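 A drop in FITC polarization marked displacement of the FITC-tagged RGS12 GoLoco peptide (10 nM) from Gαi1 (50 nM). Compounds were incubated 10 min at room temperature in Tris pH 7.5 buffer containing 150 mM NaCl, 0.1 mM GDP and 0.05% NP40; unlabeled peptide titration served as control.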

[14] = biological target: Cytochrome P450 2D6 (Homo sapiens) (UniProt P10635); assay: qHTS Assay for Inhibitors and Substrates of Cytochrome P450 2D6 (AID 891); note: nearly all actives have a fitted effect of over 60% in size; note: potency is the fitted concentration of half-maximal effect
How it was run: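 Luminescent read-out of luciferin formed by 5 nM human CYP2D6 demethylating 30 uM Luciferin-ME EGE (Km level) over 60 min at room temperature after NADPH regeneration addition. Data normalized to full inhibition by 1.43 uM quinidine.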

[15] = biological target: Pyruvate kinase (Leishmania mexicana) (UniProt Q27686); assay: qHTS Validation Assay for Inhibitors of Leishmania Mexicana Pyruvate Kinase (AID 945);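 note: 0% = DMSO only neutral control wells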
Sequence of Pyruvate kinase (Leishmania mexicana) (Q27686 2-499 E452W): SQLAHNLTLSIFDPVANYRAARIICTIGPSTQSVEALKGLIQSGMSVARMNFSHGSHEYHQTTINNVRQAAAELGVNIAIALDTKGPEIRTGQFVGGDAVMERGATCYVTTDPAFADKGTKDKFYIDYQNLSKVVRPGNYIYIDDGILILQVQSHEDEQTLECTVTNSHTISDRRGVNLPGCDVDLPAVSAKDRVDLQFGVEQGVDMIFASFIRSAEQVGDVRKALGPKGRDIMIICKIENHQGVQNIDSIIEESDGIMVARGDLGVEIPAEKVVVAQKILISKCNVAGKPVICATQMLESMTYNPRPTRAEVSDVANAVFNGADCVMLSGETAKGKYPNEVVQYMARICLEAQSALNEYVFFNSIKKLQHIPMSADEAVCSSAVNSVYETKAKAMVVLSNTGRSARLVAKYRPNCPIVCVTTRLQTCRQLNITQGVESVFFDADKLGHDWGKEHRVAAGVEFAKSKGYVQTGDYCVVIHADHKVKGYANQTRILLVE
How it was run: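 Mutant LmPYK (E451W), 0.2 nM, plus 0.5 mM PEP and 0.1 mM ADP in 50 mM imidazole pH 7.2 containing 0.01% Tween 20 and 0.05% BSA. Incubated 1 h at room temperature; luminescence via PKLight, normalized to DMSO.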

[16] = biological target: Pyruvate kinase PKM (Homo sapiens) (UniProt P14618); assay: qHTS Assay for Activators of Human Muscle Pyruvate Kinase (AID 954; active = well fitted curve in the direction sought with a large enough effect, not every such curve was filed as active;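 note: 0% = uninhibited enzyme and -100% = no enzyme or full thiadiazolimine inhibition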)
Sequence of Pyruvate kinase PKM (Homo sapiens) (P14618 whole entry, looked up): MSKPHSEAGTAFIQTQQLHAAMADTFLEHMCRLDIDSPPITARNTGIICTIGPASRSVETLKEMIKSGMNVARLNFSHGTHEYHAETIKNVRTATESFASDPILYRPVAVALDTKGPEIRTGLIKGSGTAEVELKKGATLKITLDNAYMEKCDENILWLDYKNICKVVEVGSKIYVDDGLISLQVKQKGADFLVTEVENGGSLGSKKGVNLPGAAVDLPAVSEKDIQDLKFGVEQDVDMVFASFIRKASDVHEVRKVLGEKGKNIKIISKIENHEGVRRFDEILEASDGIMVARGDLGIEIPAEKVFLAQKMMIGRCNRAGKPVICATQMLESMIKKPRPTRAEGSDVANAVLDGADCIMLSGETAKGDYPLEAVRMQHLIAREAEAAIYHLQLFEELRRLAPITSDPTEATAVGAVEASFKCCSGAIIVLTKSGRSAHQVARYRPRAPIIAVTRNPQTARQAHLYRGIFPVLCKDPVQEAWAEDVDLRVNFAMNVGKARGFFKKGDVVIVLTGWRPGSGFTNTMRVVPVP
How it was run: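 A coupled luminescent readout tracked ATP made from ADP by purified PKM2. Final conditions included 0.1 nM enzyme, PEP and ADP at 0.5 and 0.1 mM, pH 7.2 imidazole buffer with BSA, and a one-hour room-temperature reaction.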

[17] = biological target: Alpha-galactosidase A (Homo sapiens) (UniProt P06280); assay: Counterscreen for Glucocerebrosidase Inhibitors: qHTS Assay for Human alpha-Galactosidase at pH 4.5 (AID 992); note: 0% is about no effect
Sequence of Alpha-galactosidase A (Homo sapiens) (P06280 whole entry, looked up): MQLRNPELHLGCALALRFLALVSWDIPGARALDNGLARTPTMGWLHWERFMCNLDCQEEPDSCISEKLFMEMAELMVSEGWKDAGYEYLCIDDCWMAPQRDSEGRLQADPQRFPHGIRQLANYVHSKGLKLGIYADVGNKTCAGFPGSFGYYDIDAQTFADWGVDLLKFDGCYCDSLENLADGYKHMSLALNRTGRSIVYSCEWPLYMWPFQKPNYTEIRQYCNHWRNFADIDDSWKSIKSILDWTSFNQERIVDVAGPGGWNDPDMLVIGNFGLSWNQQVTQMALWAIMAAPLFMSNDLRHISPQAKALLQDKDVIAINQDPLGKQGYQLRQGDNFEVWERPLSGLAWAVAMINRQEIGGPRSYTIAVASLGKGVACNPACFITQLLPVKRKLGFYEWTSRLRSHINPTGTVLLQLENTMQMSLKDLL
How it was run: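 Citrate buffer pH 4.5, Tween-20 0.005%. Enzyme 2 nM, substrate 80 uM, 20 min RT. Stop pH 10. Fluorescence Ex 365/Em 440. AC50 by Hill fit.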

[18] = biological target: alpha-glucosidase (Oryza sativa, rice) (UniProt Q653V4); assay: Counterscreen for Glucocerebrosidase Inhibitors: qHTS Assay for Rice alpha-Glucosidase at pH 5.0 (AID 997);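 note: 0% = full activity with enzyme and -100% = basal without enzyme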
How it was run: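 Endpoint fluorogenic assay at pH 5.0: compounds (0.7 nM to 77 uM) titrated against 4 nM rice enzyme and 400 uM 4-MU-alpha-glucoside for 20 min at room temperature; NaOH/glycine stop, read ex 365/em 440 nm, Hill-fitted AC50.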

[19] = qHTS Assay for Lipid Storage Modulators (AID 1519; calls by dose curve); conditions: Drosophila S3 cells, BODIPY lipid droplet/cell ratio, laser cytometry, cells loaded with oleic acid
How it was run: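 Cells seeded at 5,000 per well were treated with compounds over a concentration series and loaded with oleic acid (400 uM, as added). Lipid droplet fluorescence (488 nm excitation, 500-530 nm channel) was read by laser-scanning cytometry and normalized to 20 uM Triacsin C.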

[20] = biological target: Ubiquitin carboxyl-terminal hydrolase 1 (Homo sapiens) (UniProt O94782); assay: Inhibitors of USP1/UAF1: Pilot qHTS (AID 504865);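 note: rhodamine fluorescence freed from ubiquitin-rhodamine substrate followed over time; top concentration of the series differs between compounds; % is set by controls: 0 for no effect and ±100 for the full control effect; nearly all actives have a fitted effect of over 35% in size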
Sequence of Ubiquitin carboxyl-terminal hydrolase 1 (Homo sapiens) (O94782 whole entry, looked up): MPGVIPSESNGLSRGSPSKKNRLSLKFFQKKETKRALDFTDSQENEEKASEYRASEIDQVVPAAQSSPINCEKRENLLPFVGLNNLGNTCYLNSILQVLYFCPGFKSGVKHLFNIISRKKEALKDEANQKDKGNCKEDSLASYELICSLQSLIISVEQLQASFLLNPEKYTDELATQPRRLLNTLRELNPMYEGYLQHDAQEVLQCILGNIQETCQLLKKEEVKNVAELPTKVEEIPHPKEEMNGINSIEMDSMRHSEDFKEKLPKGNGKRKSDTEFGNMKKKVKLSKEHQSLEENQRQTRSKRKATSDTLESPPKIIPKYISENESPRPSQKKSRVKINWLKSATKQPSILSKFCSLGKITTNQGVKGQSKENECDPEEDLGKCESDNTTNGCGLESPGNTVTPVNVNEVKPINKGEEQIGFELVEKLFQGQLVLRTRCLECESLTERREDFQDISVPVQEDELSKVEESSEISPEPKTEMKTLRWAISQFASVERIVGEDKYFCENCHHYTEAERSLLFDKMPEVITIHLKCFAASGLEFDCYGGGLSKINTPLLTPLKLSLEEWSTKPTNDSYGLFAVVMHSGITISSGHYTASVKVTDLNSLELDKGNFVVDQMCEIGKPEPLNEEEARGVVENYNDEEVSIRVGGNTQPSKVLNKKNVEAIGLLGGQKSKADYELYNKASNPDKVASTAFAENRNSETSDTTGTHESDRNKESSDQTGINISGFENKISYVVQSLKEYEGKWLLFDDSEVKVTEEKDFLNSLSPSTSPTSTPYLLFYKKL
How it was run: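 In 50mM HEPES pH 7.8 containing 0.5mM EDTA, 1mM TCEP, 0.1 mg/ml BSA and 0.01% Tween-20, 1nM USP1/UAF1 is exposed to compound for 15 min, then Ub-Rho (150nM final) is added and fluorescence is read over time.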

[21] = measured here: cell count channel max response
[22] = measured here: lipid channel max response

C=C(C)CN1CC[C@@]23c4c5ccc(O)c4O[C@H]2c2[nH]c4ccccc4c2C[C@]3(O)[C@@H]1C5
inactive: Potency [1] | Potency [2] > 46 µM | Potency [3] > 46 µM | outcome [4] | Potency [5] | Potency [6] | Potency [7] | Potency [8] | Potency [9]

N[C@H](CP(=O)(O)O)C(=O)O
inactive: outcome [10] | Potency [1] | activity change, negative = inhibition ([11]; at 38 µM (top of the series)) 5.18% | outcome [12] | Potency [2] > 46 µM | Potency [3] > 46 µM | outcome [4] | Potency [5] | outcome [13] | Potency [14] | outcome [15] | outcome [16] | outcome [17] | outcome [18] | activity change, negative = inhibition ([19]; at 57.5 µM (top of the series)) -5.82% | Potency [7] | Potency [8] | Potency [9]
12.7%: max response [19, 21]
11.5%: max response [19, 22]

O=C1CS[C@@H](c2ccccc2Cl)c2cc(Cl)ccc2N1
inactive: Potency [2] > 46 µM | Potency [3] > 46 µM | Potency [7] | Potency [8] | Potency [9]

N[C@H](CCP(=O)(O)O)C(=O)O
21.4%: max response [19, 22]
21.6%: max response [19, 21]
inactive: outcome [10] | activity change, negative = inhibition ([11]; at 38 µM (top of the series)) 13.5% | outcome [12] | Potency [2] > 46 µM | Potency [3] > 46 µM | outcome [4] | Potency [5] | outcome [13] | outcome [15] | outcome [16] | outcome [17] | outcome [18] | activity change, negative = inhibition ([19]; at 57.5 µM (top of the series)) 2.56% | Potency [20] | Potency [7] | Potency [8] | Potency [9]

COc1ccc2[nH]cc(CCNCc3ccc(Br)cc3)c2c1
inactive: Potency [8] | Potency [9]

C[C@@H](Cc1ccc(OCC(=O)O)cc1)NC[C@H](O)c1cccc(Cl)c1
8.85%: max response [19, 22]
inactive: outcome [10] | Potency [1] | activity change, negative = inhibition ([11]; at 38 µM (top of the series)) -11.2% | outcome [12] | Potency [2] > 46 µM | Potency [3] > 46 µM | outcome [4] | Potency [5] | outcome [13] | Potency [6] | outcome [15] | outcome [16] | outcome [17] | outcome [18] | activity change, negative = inhibition ([19]; at 57.5 µM (top of the series)) -1.87% | Potency [20] | Potency [7] | Potency [8] | Potency [9]
11.5%: max response [19, 21]

c1cncc(C2=NCCC2)c1
inactive: outcome [10] | activity change, negative = inhibition ([11]; at 17.2 µM (top of the series)) -0.876% | outcome [12] | Potency [2] > 20.6 µM | Potency [3] > 20.6 µM | outcome [4] | Potency [5] | activity change, negative = inhibition ([19]; at 25.7 µM (top of the series)) -0.221% | Potency [20] | Potency [8] | Potency [9]
-18.1%: max response [19, 21] | max response [19, 22]

N[C@@H](CCCCP(=O)(O)O)C(=O)O
-29%: max response [19, 22]
inactive: Potency [2] > 46 µM | Potency [3] > 46 µM | outcome [4] | Potency [5] | activity change, negative = inhibition ([19]; at 57.5 µM (top of the series)) 0.372% | Potency [20] | Potency [7] | Potency [8] | Potency [9]
-29.3%: max response [19, 21]

H-YPFVEPI-OH
inactive: activity change, negative = inhibition [8] -10.5% [at 6.83 µM] | activity change, negative = inhibition [9] -11.8% [at 3.88 µM]

CC(C)NC[C@H](O)c1ccc(N)c(C#N)c1
17.3%: max response [19, 21]
inactive: Potency [2] > 46 µM | Potency [3] > 46 µM | outcome [4] | activity change, negative = inhibition ([19]; at 57.5 µM (top of the series)) 11.2% | Potency [20] | Potency [7] | Potency [8] | Potency [9]
26.1%: max response [19, 22]

CNCC/C=C\c1cccnc1
inactive: Potency [1] | Potency [2] > 46 µM | Potency [3] > 46 µM | outcome [4] | Potency [5] | activity change, negative = inhibition ([19]; at 57.5 µM (top of the series)) 4.36% | Potency [20] | Potency [7] | Potency [8] | Potency [9]
-7.59%: max response [19, 21]
-3.17%: max response [19, 22]

CC(=O)N1CC[N+](C)(C)CC1
inactive: Potency [1] | Potency [2] > 46 µM | Potency [3] > 46 µM | outcome [4] | Potency [5] | activity change, negative = inhibition ([19]; at 57.5 µM (top of the series)) 2.08% | Potency [7] | Potency [8] | Potency [9]
-0.222%: max response [19, 22]
-4.3%: max response [19, 21]

c1ccc2c(c1)OC[C@@H](C1=NCCN1)O2
-0.675%: max response [19, 21]
inactive: Potency [1] | activity change, negative = inhibition ([11]; at 17.2 µM (top of the series)) -9.57% | activity change, negative = inhibition ([11]; at 38 µM (top of the series)) -27.1% | outcome [12] | Potency [2] > 46 µM and > 20.6 µM | Potency [3] > 46 µM and > 20.6 µM | outcome [4] | Potency [5] | outcome [13] | outcome [15] | outcome [16] | outcome [17] | outcome [18] | activity change, negative = inhibition ([19]; at 25.7 µM (top of the series)) 1.16% | Potency [20] | Potency [7] | Potency [8] | Potency [9]
active: Potency [14] 0.631 µM
-5.05%: max response [19, 22]

Reference: PubChem BioAssay (NCATS)
